Assay results from PubChem BioAssay AID1159580 (chemical genetic matrix, 2015).
Several values for one entry are separate records, joined by “and”; a condition that tells them apart may be missing. Identical values can stand only once. In all, about 5,500 compounds went through this assay and about 2,000 (36%) were called active. Another 18% or so got no clear call; they are omitted. No stated cut-off is given here; in the data, active means normalized growth mostly below about 0.91 (no sharp cut-off); inconclusive means no clear call, values can overlap the other calls; inactive means mostly above about 0.92. Some of the results follow. Some compounds were tested as several samples or in several runs, with calls that do not always agree.

Test: chemical genetic growth profiling, strain panel (AID 1159580);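 further: tested at 20 µM; growth read once vehicle control cultures reached saturation at 30 °C; 1 = growth at the plate median or of vehicle wells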
Details: S. cerevisiae deletion strains, growth OD

## C=CCCCCCCCCC(=O)O
Locus YAL021C, strain ccr4, stronger effect = lower value
  normalized growth: 0.996 (inactive) and 1 (inactive)
Locus YAL026C, strain drs2, stronger effect = lower value
  normalized growth: 0.984 (inactive) and 0.932 (inactive)
Locus YAL030W, strain snc1, stronger effect = lower value
  normalized growth: 0.973 (inactive) and 0.992 (inactive)
Locus YBL061C, strain skt5, stronger effect = lower value
  normalized growth: 0.968 (inactive) and 1 (inactive)
Locus YBR009C, strain hhf1, stronger effect = lower value
  normalized growth: 0.977 (inactive) and 0.983 (inactive)
Locus YBR023C, strain chs3, stronger effect = lower value
  normalized growth: 0.977 (inactive) and 0.985 (inactive)
Locus YBR171W, strain sec66, stronger effect = lower value
  normalized growth: 0.983 (inactive) and 0.976 (inactive)
Locus YBR231C, strain swc5, stronger effect = lower value
  normalized growth: 0.989 (inactive) and 1.01 (inactive)
Locus YBR279W, strain paf1, stronger effect = lower value
  normalized growth: 0.975 (inactive) and 0.985 (inactive)
Locus YCL011C, strain gbp2, stronger effect = lower value
  normalized growth: 0.978 (inactive) and 0.989 (inactive)
Locus YCL016C, strain dcc1, stronger effect = lower value
  normalized growth: 0.988 (inactive) and 0.992 (inactive)
Locus YCL061C, strain MRC1, stronger effect = lower value
  normalized growth: 0.99 (inactive) and 0.991 (inactive)
Locus YCL069W, strain vba3, stronger effect = lower value
  normalized growth: 0.989 (inactive) and 0.991 (inactive)
Locus YCR088W, strain abp1, stronger effect = lower value
  normalized growth: 0.978 (inactive) and 1 (inactive)
Locus YDL005C, strain med2, stronger effect = lower value
  normalized growth: 0.962 (inactive) and 1 (inactive)
Locus YDL040C, strain nat1, stronger effect = lower value
  normalized growth: 0.974 (inactive) and 0.994 (inactive)
Locus YDR001C, strain nth1, stronger effect = lower value
  normalized growth: 0.978 (inactive) and 1 (inactive)
Locus YDR069C, strain doa4, stronger effect = lower value
  normalized growth: 0.984 (inactive) and 0.997 (inactive)
Locus YDR137W, strain rgp1, stronger effect = lower value
  normalized growth: 0.988 (inactive) and 0.986 (inactive)
Locus YDR159W, strain sac3, stronger effect = lower value
  normalized growth: 1 (inactive) and 1.06 (inactive)
Locus YDR195W, strain ref2
  normalized growth: 1 (inactive) and 1.09 (inactive)
Locus YDR297W, strain sur2, stronger effect = lower value
  normalized growth: 0.978 (inactive) and 0.998 (inactive)
Locus YDR334W, strain swr1, stronger effect = lower value
  normalized growth: 0.988 (inactive) and 0.976 (inactive)
Locus YDR335W, strain msn5, stronger effect = lower value
  normalized growth: 0.981 (inactive) and 0.965 (inactive)
Locus YDR392W, strain spt3, stronger effect = lower value
  normalized growth: 0.898 (inactive) and 0.647 (active)
Locus YEL003W, strain gim4, stronger effect = lower value
  normalized growth: 0.984 (inactive) and 0.981 (inactive)
Locus YEL037C, strain rad23, stronger effect = lower value
  normalized growth: 0.969 (inactive) and 0.972 (inactive)
Locus YEL061C, strain CIN8 (second series), stronger effect = lower value
  normalized growth: 0.982 (inactive) and 0.992 (inactive)
Locus YER015W, strain faa2, stronger effect = lower value
  normalized growth: 0.985 (inactive) and 0.992 (inactive)
Locus YER016W, strain bim1, stronger effect = lower value
  normalized growth: 0.978 (inactive) and 0.985 (inactive)
Locus YER111C, strain swi4, stronger effect = lower value
  normalized growth: 0.981 (inactive) and 1 (inactive)
Locus YER155C, strain BEM2 (second series), stronger effect = lower value
  normalized growth: 0.977 (inactive) and 0.947 (inactive)
Locus YFR010W, strain ubp6, stronger effect = lower value
  normalized growth: 1.02 (inactive) and 0.951 (inactive)
Locus YGL167C, strain pmr1, stronger effect = lower value
  normalized growth: 0.961 (inactive) and 0.995 (inactive)
Locus YGL173C, strain kem1, stronger effect = lower value
  normalized growth: 0.984 (inactive) and 0.975 (inactive)
Locus YGL227W, strain vid30, stronger effect = lower value
  normalized growth: 0.97 (inactive) and 1 (inactive)
Locus YGL240W, strain doc1, stronger effect = lower value
  normalized growth: 0.976 (inactive) and 0.911 (inactive)
Locus YGL253W, strain hxk2, stronger effect = lower value
  normalized growth: 0.983 (inactive) and 0.978 (inactive)
Locus YHR013C, strain ard1, stronger effect = lower value
  normalized growth: 1.21 [resistant] (active) and 0.965 (inactive)
Locus YHR027C, strain rpn1, stronger effect = lower value
  normalized growth: 0.981 (inactive) and 0.971 (inactive)
Locus YHR030C, strain SLT2, stronger effect = lower value
  normalized growth: 0.948 (inactive) and 0.105 (active)
Locus YHR079C, strain IRE1, stronger effect = lower value
  normalized growth: 0.979 (inactive) and 0.111 (active)
Locus YHR142W, strain chs7, stronger effect = lower value
  normalized growth: 1.01 (inactive) and 0.926 (inactive)
Locus YJL092W, strain hpr5, stronger effect = lower value
  normalized growth: 0.979 (inactive) and 0.99 (inactive)
Locus YJL095W, strain BCK1 (second series), stronger effect = lower value
  normalized growth: 0.98 (inactive) and 0.996 (inactive)
Locus YJL095W, strain BCK1, stronger effect = lower value
  normalized growth: 0.974 (inactive) and 0.136 (active)
Locus YJL115W, strain asf1, stronger effect = lower value
  normalized growth: 0.974 (inactive) and 0.969 (inactive)
Locus YJL129C, strain trk1, stronger effect = lower value
  normalized growth: 0.984 (inactive) and 0.778 (active)
Locus YJL154C, strain vps35, stronger effect = lower value
  normalized growth: 0.978 (inactive) and 0.995 (inactive)
Locus YJL164C, strain tpk1, stronger effect = lower value
  normalized growth: 0.973 (inactive) and 0.929 (inactive)
Locus YJL166W, strain qcr8, stronger effect = lower value
  normalized growth: 0.993 (inactive) and 0.959 (inactive)
Locus YJL187C, strain SWE1, stronger effect = lower value
  normalized growth: 0.979 (inactive) and 0.99 (inactive)
Locus YJR066W, strain TOR1, stronger effect = lower value
  normalized growth: 0.928 (inactive) and 0.0525 (active)
Locus YKL160W, strain elf1, stronger effect = lower value
  normalized growth: 0.997 (inactive) and 0.97 (inactive)
Locus YKR026C, strain gcn3, stronger effect = lower value
  normalized growth: 0.951 (inactive) and 0.98 (inactive)
Locus YKR091W, strain srl3, stronger effect = lower value
  normalized growth: 0.986 (inactive) and 0.997 (inactive)
Locus YLL001W, strain dnm1, stronger effect = lower value
  normalized growth: 0.978 (inactive) and 0.993 (inactive)
Locus YLL026W, stronger effect = lower value
  normalized growth: 0.975 (inactive) and 0.996 (inactive)
Locus YLL041C, strain sdh2, stronger effect = lower value
  normalized growth: 0.992 (inactive) and 0.988 (inactive)
Locus YLR027C, strain aat2, stronger effect = lower value
  normalized growth: 0.987 (inactive) and 0.983 (inactive)
Locus YLR113W, strain HOG1, stronger effect = lower value
  normalized growth: 1.1 (inactive) and 0.156 (active)
Locus YLR221C, strain rsa3, stronger effect = lower value
  normalized growth: 0.984 (inactive) and 0.937 (inactive)
Locus YLR258W, strain gsy2, stronger effect = lower value
  normalized growth: 0.981 (inactive) and 1.01 (inactive)
Locus YLR262C, strain YPT6 (second series), stronger effect = lower value
  normalized growth: 0.978 (inactive) and 0.977 (inactive)
Locus YLR320W, strain mms22, stronger effect = lower value
  normalized growth: 0.998 (inactive) and 0.925 (inactive)
Locus YLR342W, strain FKS1, stronger effect = lower value
  normalized growth: 0.98 (inactive) and 0.989 (inactive)
Locus YLR357W, strain rsc2, stronger effect = lower value
  normalized growth: 0.948 (inactive) and 0.927 (inactive)
Locus YLR370C, strain arc18, stronger effect = lower value
  normalized growth: 0.987 (inactive) and 1 (inactive)
Locus YLR384C, strain iki3, stronger effect = lower value
  normalized growth: 0.968 (inactive) and 0.985 (inactive)
Locus YML120C, strain ndi1, stronger effect = lower value
  normalized growth: 0.997 (inactive) and 0.931 (inactive)
Locus YMR058W, strain fet3, stronger effect = lower value
  normalized growth: 0.981 (inactive) and 0.952 (inactive)
Locus YMR125W, strain sto1, stronger effect = lower value
  normalized growth: 0.938 (inactive) and 0.956 (inactive)
Locus YMR129W, stronger effect = lower value
  normalized growth: 0.993 (inactive) and 0.997 (inactive)
Locus YMR205C, strain PFK2, stronger effect = lower value
  normalized growth: 0.966 (inactive) and 1.04 (inactive)
Locus YMR231W, strain pep5, stronger effect = lower value
  normalized growth: 0.97 (inactive) and 0.951 (inactive)
Locus YNL071W, strain lat1, stronger effect = lower value
  normalized growth: 0.982 (inactive) and 0.953 (inactive)
Locus YNL183C, strain NPR1, stronger effect = lower value
  normalized growth: 0.933 (inactive) and 0.0268 (active)
Locus YNL209W, strain ssb2, stronger effect = lower value
  normalized growth: 0.979 (inactive) and 0.984 (inactive)
Locus YNL248C, strain rpa49, stronger effect = lower value
  normalized growth: 1.01 (inactive) and 0.852 (active)
Locus YNL322C, strain KRE1 (second series), stronger effect = lower value
  normalized growth: 0.981 (inactive) and 0.991 (inactive)
Locus YNR049C, strain mso1, stronger effect = lower value
  normalized growth: 0.979 (inactive) and 0.992 (inactive)
Locus YOR001W, strain rrp6, stronger effect = lower value
  normalized growth: 0.987 (inactive) and 0.93 (inactive)
Locus YOR070C, strain gyp1, stronger effect = lower value
  normalized growth: 0.974 (inactive) and 0.975 (inactive)
Locus YOR080W, strain dia2, stronger effect = lower value
  normalized growth: 0.965 (inactive) and 0.987 (inactive)
Locus YOR083W, strain WHI5, stronger effect = lower value
  normalized growth: 1.01 (inactive) and 0.909 (inactive)
Locus YOR106W, strain vam3, stronger effect = lower value
  normalized growth: 1.01 (inactive) and 0.925 (inactive)
Locus YOR231W, strain MKK1, stronger effect = lower value
  normalized growth: 0.953 (inactive) and 0.105 (active)
Locus YOR265W, strain rbl2, stronger effect = lower value
  normalized growth: 0.981 (inactive) and 0.986 (inactive)
Locus YOR270C, strain vph1, stronger effect = lower value
  normalized growth: 1.01 (inactive) and 0.771 (active)
Locus YOR290C, strain snf2, stronger effect = lower value
  normalized growth: 0.992 (inactive) and 0.916 (inactive)
Locus YPL051W, strain arl3, stronger effect = lower value
  normalized growth: 0.986 (inactive) and 0.967 (inactive)
Locus YPL078C, strain atp4, stronger effect = lower value
  normalized growth: 0.982 (inactive) and 0.88 (active)
Locus YPL106C, strain sse1, stronger effect = lower value
  normalized growth: 0.988 (inactive) and 1.04 (inactive)
Locus YPL240C, strain hsp82, stronger effect = lower value
  normalized growth: 0.986 (inactive) and 1 (inactive)
Locus YPL256C, strain CLN2, stronger effect = lower value
  normalized growth: 1.01 (inactive) and 0.114 (active)
